Reference: PubChem BioAssay
The source made the active and inactive calls. Unless noted, no rule for the calls is given here.

Tests used:
[1] = resazurin metabolic signal in HepG2 cells – cell-based, resazurin fluorescence, 24 h, PK04 Diversity Set, profiling panel (AID 1172); details: HepG2 viability, higher = more signal; also: test concentration not given here
[2] = budding yeast growth changes without added modifier – OD600, strain BY4716, 24 h, basal condition, primary screen (AID 1173); details: S. cerevisiae BY4716 growth, OD600, 24 h; higher = more signal, called active from +8 up or from −8 down
[3] = viability profiling in MM1S myeloma cells – cell-based, resazurin fluorescence, basal, 24 h, PK04 Diversity Set, profiling panel (AID 1174); details: higher = more signal, called active from +8 up or from −8 down;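 also: MM1S multiple myeloma cell line; test concentration not given here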
[4] = target: Dihydroorotate dehydrogenase (quinone), mitochondrial (Plasmodium falciparum (isolate 3D7)) (UniProt Q08210); experiment: inhibition of P. falciparum DHODH – biochemical, C-terminal His tag, absorbance 600 nm, primary screen (AID 1175); details: PfDHODH enzyme, DCIP absorbance 600 nm; higher = more signal, called active from +8 up or from −8 down;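 also: recombinant parasite enzyme with a five histidine tag at its C terminus; test concentration not given here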
Chain of Dihydroorotate dehydrogenase (quinone), mitochondrial (Plasmodium falciparum (isolate 3D7)) (Q08210 whole entry, looked up): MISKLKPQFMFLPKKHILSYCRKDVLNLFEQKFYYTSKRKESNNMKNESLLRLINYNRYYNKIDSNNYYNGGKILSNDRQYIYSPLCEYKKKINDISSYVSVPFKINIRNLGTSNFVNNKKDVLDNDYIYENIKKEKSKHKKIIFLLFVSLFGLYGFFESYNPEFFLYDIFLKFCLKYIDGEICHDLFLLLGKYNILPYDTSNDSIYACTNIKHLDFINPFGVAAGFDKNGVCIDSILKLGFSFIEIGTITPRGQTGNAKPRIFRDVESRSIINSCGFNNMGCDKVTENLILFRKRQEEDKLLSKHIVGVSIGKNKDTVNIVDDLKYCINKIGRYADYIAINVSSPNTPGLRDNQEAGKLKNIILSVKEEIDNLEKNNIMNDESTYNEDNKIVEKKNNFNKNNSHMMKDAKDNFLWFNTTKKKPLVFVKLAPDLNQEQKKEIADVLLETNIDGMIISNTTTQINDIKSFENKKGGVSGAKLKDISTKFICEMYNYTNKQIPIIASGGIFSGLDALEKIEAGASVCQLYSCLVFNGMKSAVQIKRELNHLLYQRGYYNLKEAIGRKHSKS

[5] = inhibition of PAO1 biofilm formation – strain PAO1, LB-PBS medium, absorbance 600 nm, primary screen (AID 1176); also: test concentration not given here; details: P. aeruginosa PAO1 growth/biofilm, A600, 12 h; higher = more signal
[6] = growth modulation of vineyard yeast isolate – strain RM11-1a, OD600, basal, 24 h, primary screen (AID 1177);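 also: cultures grown under basal conditions with no added stressor; test concentration not given here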; details: S. cerevisiae RM11-1a growth, OD600, 24 h; higher = more signal, called active from +8 up or from −8 down
[7] = growth of efflux-deficient E. coli DRC39 – strain DRC39, OD650, 24 h, E. coli filamentation inducers, primary screen (AID 1178);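 also: growth measured as culture turbidity by optical density at 650 nm; test concentration not given here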; details: E. coli DRC39 acrAB, higher = more signal, called active from +8 up or from −8 down
[8] = growth of efflux-deficient E. coli DRC39 – strain DRC39, OD650, 48 h, E. coli filamentation inducers, primary screen (AID 1179);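 also: screen aims at cell division blockers that make cells filament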; details: E. coli DRC39 delta-acrAB growth, higher = more signal, called active from +8 up or from −8 down
[9] = viability profiling in RPMI8226 myeloma cells – cell-based, resazurin fluorescence, basal, 24 h, PK04 Diversity Set, profiling panel (AID 1180); details: higher = more signal;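 also: RPMI8826 multiple myeloma cell line at 5000 cells per well; test concentration not given here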
[10] = target: E3 ubiquitin-protein ligase XIAP (Homo sapiens) (UniProt P98170); experiment: small molecules binding XIAP protein – biophysical, small-molecule microarray, fluorescence 635 nm, primary screen (AID 1181); details: higher = more signal;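 also: score merges 667 nm emission and signal to noise over triplicate slides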
Chain of E3 ubiquitin-protein ligase XIAP (Homo sapiens) (P98170 whole entry, looked up): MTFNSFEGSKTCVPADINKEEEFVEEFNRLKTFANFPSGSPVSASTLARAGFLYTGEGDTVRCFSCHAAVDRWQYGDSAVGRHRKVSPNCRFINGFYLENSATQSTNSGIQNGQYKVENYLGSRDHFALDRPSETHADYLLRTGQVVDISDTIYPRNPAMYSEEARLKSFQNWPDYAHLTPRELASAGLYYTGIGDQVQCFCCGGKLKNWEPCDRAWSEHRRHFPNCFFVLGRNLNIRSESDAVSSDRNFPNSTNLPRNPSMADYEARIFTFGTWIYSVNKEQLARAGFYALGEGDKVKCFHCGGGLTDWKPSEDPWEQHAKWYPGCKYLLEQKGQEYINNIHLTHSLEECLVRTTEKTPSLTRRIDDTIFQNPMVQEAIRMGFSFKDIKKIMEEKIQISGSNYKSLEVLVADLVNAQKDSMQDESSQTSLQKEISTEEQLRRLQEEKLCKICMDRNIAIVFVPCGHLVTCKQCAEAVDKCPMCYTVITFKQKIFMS

SMILES | z-score [1] | z-score [2] | z-score [3] | composite z-score [4] | z-score [5] | z-score [6] | z-score [7] | z-score [8] | z-score [9] | composite z-score [10]
CO[C@H]1C[C@@H]2C[C@H](O)CC(CC(=O)O[C@@H](C=CCC(C)C)C[C@@H]3CC[C@H](C)[C@@H](C1)O3)O2 | -0.37 | -1.47 (inactive) | -0.0942 (inactive) | -0.928 (inactive) | -0.139 (inactive) | -1.65 (inactive) | -0.033 (inactive) | -0.394 (inactive) | -0.384 | 0.0256
CCOC(=O)[C@H](CC(C)C)NC(=O)CCC1CC(OC(=O)NCCc2ccc(F)cc2)CC2(CCCC(COC(=O)NCCCN3CCCC3=O)O2)O1 (stereo not given in full) | 0.653 | -0.796 (inactive) | 0.469 (inactive) | 0.0102 (inactive) | 0.909 (inactive) | -0.129 (inactive) | 0.698 (inactive) | -0.405 (inactive) | 1.32 | -0.179
CCOC(=O)[C@H](Cc1ccccc1)NC(=O)CCC1CC(OC(=O)NCc2ccc3c(c2)OCO3)CC2(CCCC(COC(=O)NCCc3ccc(Cl)cc3)O2)O1 (stereo not given in full) | -0.202 | -0.65 (inactive) | 0.366 (inactive) | -1.47 (inactive) | 0.769 (inactive) | -1.72 (inactive) | -0.226 (inactive) | -0.756 (inactive) | -0.759 | -0.133
C#CCCCON=C1C[C@@H](O)[C@@H](O)[C@@H]2[C@@H]3C(=O)N(C4CCCCC4)C(=O)[C@@H]3CC[C@@H]12 | -0.673 | -3.17 (inactive) | -0.0738 (inactive) | -1.65 (inactive) | 0.164 (inactive) | -1.88 (inactive) | 0.587 (inactive) | 0.311 (inactive) | 0.321 | -0.392
CCOC(=O)CCN1C(=O)[C@H]2[C@H]3[C@H](O)[C@H](O)CC(=NOCC(C)C)[C@@H]3CC[C@H]2C1=O | -0.452 | -0.824 (inactive) | -0.665 (inactive) | -0.449 (inactive) | 0.377 (inactive) | -0.992 (inactive) | -0.268 (inactive) | -0.321 (inactive) | -0.889 | 0.0819
Cc1ccc(S(=O)(=O)N[C@@H]2COC(=O)CC=C[C@@H](C)[C@H](NS(=O)(=O)c3ccc(C)cc3)COC(=O)[C@H](C)NC(=O)CC=C[C@H]2C)cc1 | -0.286 | -0.547 (inactive) | 0.341 (inactive) | 0.576 (inactive) | -0.143 (inactive) | -0.188 (inactive) | 0.983 (inactive) | 0.0462 (inactive) | -0.24 | -0.227
C#CCCCON=C1C[C@@H](O)[C@@H](O)[C@@H]2[C@@H]3C(=O)N([C@@H](C)c4ccccc4)C(=O)[C@@H]3CC[C@@H]12 | -0.121 | 0.858 (inactive) | -0.521 (inactive) | 0.579 (inactive) | 0.237 (inactive) | 0.604 (inactive) | -0.612 (inactive) | -0.245 (inactive) | -0.245 | -0.124
CC(CCN1CCCc2nc(C)c(C)cc21)=NO[C@@H](C)c1cn([C@H](CO)Cc2ccccc2)nn1 | -0.333 | 0.472 (inactive) | 0.0688 (inactive) | -1.1 (inactive) | -0.725 (inactive) | 0.792 (inactive) | 0.851 (inactive) | 0.961 (inactive) | -0.789 | 0.115
CCc1cc2c(nc1CC)CCN(CCC(C)=NO[C@@H]1O[C@H](COC(C)=O)[C@@H](OC(C)=O)[C@H](OC(C)=O)[C@H]1OC(C)=O)C2 | -0.11 | -0.334 (inactive) | 0.164 (inactive) | -2.7 (inactive) | -0.585 (inactive) | -0.567 (inactive) | -1.25 (inactive) | -1.82 (inactive) | -0.387 | 0.0825
CCN1C(=O)[C@H]2[C@H]3[C@H](O)[C@H](O)CC(=NNC(=O)OCc4ccccc4)[C@@H]3CC[C@H]2C1=O | -0.501 | 0.226 (inactive) | -0.453 (inactive) | -0.283 (inactive) | -0.814 (inactive) | -0.338 (inactive) | 0.313 (inactive) | 0.0507 (inactive) | -0.747 | -0.0476
CON(C)C(=O)c1nnc2c(n1)[nH]c1ccccc12 | -0.244 | 0.304 (inactive) | 0.322 (inactive) | -0.306 (inactive) | 0.131 (inactive) | -0.915 (inactive) | 0.593 (inactive) | 0.572 (inactive) | 0.492 | 0.273
CC(=O)OC[C@H]1O[C@H](CCON=C(C)C)C=C[C@@H]1OC(C)=O | -0.97 | 0.421 (inactive) | -0.54 (inactive) | -0.0136 (inactive) | 0.265 (inactive) | 0.404 (inactive) | 0.795 (inactive) | -0.844 (inactive) | -0.0326 | -0.102
COC(=O)[C@H](C)NC(=O)CCC1CC(OC(=O)NCc2ccc3c(c2)OCO3)CC2(CCCC(COC(=O)NCc3ccccc3)O2)O1 (stereo not given in full) | 1.24 | -0.67 (inactive) | -0.731 (inactive) | -0.504 (inactive) | 0.38 (inactive) | 0.479 (inactive) | 1.03 (inactive) | 0.32 (inactive) | 1.11 | -0.205
CC(CCN1CCc2nc(-c3ccccc3)c(-c3ccccc3)cc2C1)=NOC(C)CN1CCCc2nc(C)c(C)cc21 (stereo not given) | -0.0686 | -3.98 (inactive) | -0.877 (inactive) | 0.417 (inactive) | 0.371 (inactive) | -0.572 (inactive) | 0.798 (inactive) | -0.391 (inactive) | -0.469 | 0.326
C[C@@H]1CC[C@H]2C(=O)OC(Cc3ccccc3)CN2[C@H]1c1ccc(Br)cc1 (stereo not given in full) | 0.352 | -3.48 (inactive) | 0.417 (inactive) | 0.637 (inactive) | -0.658 (inactive) | 0.2 (inactive) | 1.06 (inactive) | 0.485 (inactive) | -0.726 | 0.0299
